40 molecules from PubChem BioAssay (Tox21) can be followed below.

Values joined by “and” are separate entries in the source; they are usually repeats but may differ in a detail not shown here. Identical values can stand only once. Inconclusive results are not listed. A call without a number means that no potency is given here. Some structures have more than one record in an assay (separate samples or runs), and their calls can disagree. Active and inactive are the calls of the source. Calls follow the shape of the full dose curve.
Potency is read from the fitted curve at half-maximal effect.

The nature of the assay: qHTS assay to identify small molecule antagonists of the sonic hedgehog signaling (Shh) pathway (AID 1259369). Also: nearly all actives have a fitted effect of over 45% in size. Conditions: NIH/3T3 Gli1-Luc reporter, Shh antagonist, luminescence 24 h; series mostly up to 92.4 µM. The text has this:
U.S. Tox21 Program National Center for Advancing Translational Sciences [NCATS] NIH Chemical Genomics Center [NCGC] U.S. Environmental Protection Agency [EPA] National Institutes of Environmental Health Sciences [NIEHS] National Toxicology Program [NTP] U.S. Food and Drug Administration [FDA] Tox21 Assay Overview: The sonic hedgehog (Shh) pathway is essential for normal embryonic development. Dysregulation of the Shh pathway can cause severe developmental defects in organs. Therefore chemicals that interfere with the pathway are potential developmental toxicants. A cell line designated 3T3Gli1-Luc (DMB/OARSA/CFSAN/FDA, Laurel, MD), a NIH/3T3 derived clone containing stably integrated Gli1-Luc reporter is used to detect chemical interference of the Shh pathway, by changes in the expression of the firefly Luc gene under the control of the Gli1 transcriptional response element. This cell line was used to screen Tox21 libraries for identifying and prioritizing the potential developmental toxicants that interfere Shh pathway. Conditioned medium-stimulated mode was used to screen for chemicals inhibiting Shh signaling.
Tox21 Assay Protocol Summary: 3T3 Gli1-Luc cells were dispensed at 2,000 per well in 5uL of culture medium into white solid bottom 1536-well plates (Greiner Bio-One, Monroe, NC) using a Multidrop Combi (Thermo Scientific, Waltham, MA) dispenser. The assay plates were incubated at 37 C and 5% CO2 for 4hr, and then 23nL of compounds dissolved in DMSO and positive control were transferred using a Pintool station (Wako, San Diego, CA). The compound transfer was followed by the addition of 1ul conditioned medium or assay buffer using two separate tips of Flying Reagent Dispenser (FRD, Aurora Discovery, San Diego, CA). The assay plates were incubated at 37C and 5% CO2 for 24hr. For luciferase read, 4uL of Amplite Luciferase reporter gene assay reagent (AAT Bioquest, Inc. Sunnyvale, CA) was added to each well of the assay plates using FRD and incubated at room temperature for 30min. The luminescence signal was measured using a ViewLux plate reader (Perkin Elmer, Shelton, CT).
On to `CCC/C=N/O`, for which the Potency result was “inactive”.
For `CC(C)(C#N)N=NC(C)(C)C#N` the value was “inactive”.
On to `ClC(Cl)(Cl)Br`, for which the Potency result was “inactive”.
In the case of `CCOP(=O)(OCC)OCC` it was “inactive”.
In the case of `COc1ccc(O)c(C(C)(C)C)c1` it was “inactive”; in that of `OCCOCCO`, 4.46 µM (active) and inactive; in that of `C=CC(=O)OCC(CC)(COC(=O)C=C)COC(=O)C=C`, 2.23 µM (active) and 3.06 µM (active).
In the case of `Clc1cccc(C(Cl)(Cl)Cl)n1` it was “inactive”; in that of `Cc1ccc(N=CN(C)C=Nc2ccc(C)cc2C)c(C)c1`, 54.7 µM (active) and inactive; in that of `CN(C)P(=O)(N(C)C)N(C)C`, “inactive”.
As to `O=NN1CCOCC1`, the Potency result is “inactive”.
For `COc1ccc(CO)cc1` the value was “inactive”; for `ClC(Cl)=C(Cl)C(Cl)=C(Cl)Cl`, “inactive”.
For `Oc1ccc(Cl)cc1Cc1ccccc1` the value was 13.7 µM (active) and 24.6 µM (active); for `O=C(O)CF`, “inactive”.
In the case of `Cn1c(-c2ccccc2)cc(-c2ccccc2)[n+]1C` it was 306 nM (active) and inactive; in that of `Nc1ncn[nH]1`, “inactive”; in that of `COP(=S)(OC)Oc1ccc(S(=O)(=O)N(C)C)cc1`, “inactive”.
Consider `N#CCCCCC#N`, for which the Potency result was “inactive”.
For `N#Cc1c(Cl)c(Cl)c(Cl)c(C#N)c1Cl` the value was 0.3 µM (active); for `O=NN(c1ccccc1)c1ccccc1`, “inactive”; for `CNC(=O)Oc1cccc2c1OC(C)(C)C2`, “inactive”.
In the case of `CS(=O)(=O)NC(=O)c1cc(Oc2ccc(C(F)(F)F)cc2Cl)ccc1[N+](=O)[O-]` it was “inactive”; in that of `O=C(O)c1nn(Cc2ccc(Cl)cc2Cl)c2ccccc12`, “inactive”; in that of `CCC[CH2][Sn]([Cl])([CH2]CCC)[CH2]CCC`, 0.307 µM (active).
For `CC(C)(c1ccccc1)c1ccc(O)c(C(C)(C)c2ccccc2)c1` the value was 30.4 µM (active) and 13.7 µM (active); for `CCCCCCCCCC(CC)c1ccc(S(=O)(=O)O)cc1` (stereo not given), “inactive”.
Consider `CC1=C(C(=O)Nc2ccccc2)SCCO1`, for which the Potency entry is “inactive”.
For `CC1(C)Cc2cccc(O)c2O1` the value was “inactive”; for `Cc1cc(Cl)ccc1N=CN(C)C`, “inactive”; for `C[N+](C)(C)CC(=O)O`, “inactive”.
In the case of `O=C1C(Cl)=C(Cl)C(=O)c2ccccc21` it was 1.73 µM (active); in that of `CCCCCCCCCc1ccc(O)cc1`, 30.9 µM (active) and 43.3 µM (active); in that of `N#Cc1nn(-c2c(Cl)cc(C(F)(F)F)cc2Cl)c(N)c1S(=O)C(F)(F)F` (stereo not given), “inactive and 29.8 µM (active)”.
In the case of `CC(C)(c1ccccc1)c1ccc(O)cc1` it was 27.1 µM (active) and 30.6 µM (active); in that of `CCC1(c2ccc(N)cc2)CCC(=O)NC1=O` (stereo not given), “inactive”; in that of `CC(C)=CC1C(C(=O)OCN2C(=O)C3=C(CCCC3)C2=O)C1(C)C` (stereo not given), “inactive”.
Take `Nc1ccc([N+](=O)[O-])cc1N`: the Potency is 2.43 µM (active).
For `CN(C)c1nc(=O)n(C2CCCCC2)c(=O)n1C` the value was “inactive”.
For `CC(C)(c1ccc(OCC2CO2)cc1)c1ccc(OCC2CO2)cc1` (stereo not given) the value was 15.6 µM (active).
